# Compound activity from PubChem BioAssay.
# TLR4-MyD88 BLA – TLR4-MyD88 interaction inhibition in cells. HeLa CL3-4 TLR4/MyD88 BLA complementation, FRET ratio. 200,000 tested, 0.18% active. inhibition, % at 8.4 µM; in the data active = inhibition above about 25%;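 note: 0% = vehicle and 100% = reference inhibitor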
# ABHD5 PLIN5 PPI – blocks binding of human ABHD5 to perilipin-5; 360,000 tested, 0.78% active; AID 602281; Split G. princeps luciferase complementation, luminescence, 4 h; inhibition, % at 4 µM; Q00G26+Q8WTS1;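 active = inhibition above the mean inhibition across every tested compound plus 3 SD, cut at about 22% in these data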;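 note: 0% = DMSO only wells and the 100% control is not disclosed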
# Target sequence (Q00G26 whole entry, looked up): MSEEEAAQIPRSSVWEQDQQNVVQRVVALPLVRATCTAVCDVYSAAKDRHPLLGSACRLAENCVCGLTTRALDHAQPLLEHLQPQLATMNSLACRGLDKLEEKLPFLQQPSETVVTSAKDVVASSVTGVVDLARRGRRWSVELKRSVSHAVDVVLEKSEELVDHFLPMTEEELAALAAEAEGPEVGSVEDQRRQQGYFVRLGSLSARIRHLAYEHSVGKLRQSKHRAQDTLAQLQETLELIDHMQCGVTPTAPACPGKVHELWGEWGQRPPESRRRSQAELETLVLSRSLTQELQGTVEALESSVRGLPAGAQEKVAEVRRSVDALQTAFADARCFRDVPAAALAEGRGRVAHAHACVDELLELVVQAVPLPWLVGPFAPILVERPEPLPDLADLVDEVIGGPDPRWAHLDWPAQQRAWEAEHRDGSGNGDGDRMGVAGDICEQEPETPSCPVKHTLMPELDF
# Target sequence (Q8WTS1 whole entry, looked up): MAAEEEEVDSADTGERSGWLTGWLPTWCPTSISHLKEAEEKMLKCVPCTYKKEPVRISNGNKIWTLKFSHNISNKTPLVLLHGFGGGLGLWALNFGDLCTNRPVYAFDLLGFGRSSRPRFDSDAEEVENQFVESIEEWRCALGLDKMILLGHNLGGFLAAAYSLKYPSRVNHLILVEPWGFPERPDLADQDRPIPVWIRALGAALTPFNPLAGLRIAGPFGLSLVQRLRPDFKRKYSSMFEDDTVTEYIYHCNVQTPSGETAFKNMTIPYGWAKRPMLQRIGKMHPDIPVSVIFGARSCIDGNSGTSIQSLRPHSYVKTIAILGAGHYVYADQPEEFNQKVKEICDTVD
# NOD2-RIPK2 inh – NOD2-RIPK2 protein interaction inhibition; inhibition, % at 4.98 µM; O43353; CHO BLA complementation NOD2-RIPK2, CCF4 ratio; 360,000 tested, 0.38% active; in the data active = inhibition above about 21%;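 note: 0% = vehicle only and 100% = reference blocker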
# CRFBP-R2 block – CRF-BP/CRF-R2 complex antagonism; HEK293 CRF-R2/CRF-BP, CRF-induced calcium fluorescence; inhibition, % at 11.8 µM; 350,000 tested, 0.59% active;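 active = inhibition of the ligand-induced calcium signal above about 50% at the single tested concentration, limit read from the data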
# HTR2A ag – mouse HTR2A agonism via beta-arrestin recruitment; P35363; CHO-K1 mHTR2A beta-arrestin complementation, luminescence; percent of 30 µM serotonin response; activation, % at 7.6 µM; 360,000 tested, 0.66% active;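 active = activation above a run cutoff, the mean activation of all tested compounds plus 3 SD, cut at about 14% in these data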;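 note: 0% = plate median of compound wells and 100% = 30 µM serotonin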
# TLR9-MyD88 inh – TLR9-MyD88 interaction inhibition; CHO BLA complementation TLR9-MyD88, CCF4 FRET ratio; inhibition, % at 4.98 µM; AID 504734; Q9NR96+Q99836; 340,000 tested, 0.21% active;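 active = inhibition above the mean over all tested compounds plus 3 SD, cut at about 21% in these data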;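 note: 0% = DMSO only wells and 100% = clavulanate BLA inhibitor control wells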
# MOR ag counter – activates human mu opioid receptor in HTR2A counterscreen | shares compounds with HTR2A ag | U2OS OPRM1 beta-arrestin PathHunter, luminescence; DMSO 0%, DAMGO 9.3 µM 100% | activation, % at 9.3 µM | 2,300 tested, 5.3% active | AID 624380;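 active = mean activation above the mean of DMSO-only wells plus 3 SD, cut at about 0.5% in these data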
# m5-HT2A ag conf – confirmation of mouse HTR2A serotonin receptor agonists. shares compounds with HTR2A ag. CHO-K1 PathHunter beta-arrestin recruitment, luminescence; DMSO 0%, 30 µM serotonin 100%. activation, % at 7.6 µM. 2,300 tested, 19% active;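 active = mean activation across triplicates above the hit threshold derived in the original primary screen, cut at about 15% in these data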
# * marks the source's active call; other numbers are inactive results; / = no result shown. This is a sample that favours compounds with a hit; in the whole collection about 2.4% have one here.
SMILES,TLR4-MyD88 BLA,ABHD5 PLIN5 PPI,NOD2-RIPK2 inh,CRFBP-R2 block,HTR2A ag,TLR9-MyD88 inh,MOR ag counter,m5-HT2A ag conf
Cc1ccc2cc(CN(Cc3ccc4c(c3)OCO4)Cc3nnnn3Cc3ccco3)c(=O)[nH]c2c1,-4,14,-10,-9,-3,-4,/,/
COC(=O)c1ccc(N2C(c3ccsc3)=Cc3cc4c(cc3C2CC(=O)c2ccco2)OCO4)cc1 (stereo not given),/,-2,-8,/,-7,/,/,/
COc1ccc(S(=O)(=O)N2CCCC(c3cc(C(=O)NCc4cccnc4)no3)C2)cc1 (stereo not given),/,12,-8,/,4,/,/,/
O=C(Nc1ccc(N2CCOCC2)c(Cl)c1)c1ccc([N+](=O)[O-])o1,15,-3,2,-1,2,8,/,/
COc1cccc(C(=O)Nc2nnc(C(C)C)s2)c1,-1,1,5,-22,22*,-7,0,-3
CC1(C(=O)NCCc2c[nH]c3ccccc23)CCN1CC1CCCCC1 (stereo not given),/,2,-13,/,1,/,/,/
CCC(=O)N1Cc2cc(C(=O)Nc3nccs3)nc(-c3cccc(-c4ccccc4OC)c3)c2[C@H]1CCO,/,7,-3,/,5,/,/,/
Cc1ccc(C)c(CN2CCN(c3ncccn3)CC2)c1,/,0,0,1,17*,0,0,62*
CCOc1ccc(NC(=O)CN2CCCC2c2cccs2)cc1S(=O)(=O)N1CCCC1 (stereo not given),/,-3,5,12,-7,4,/,/
CC(=O)N1CCN(c2ccc(NC(=O)c3ccc(Br)o3)cc2Cl)CC1,-19,2,-7,-2,-4,-10,/,/
Cc1csc(-c2nc3ccccc3n2C(C(=O)NC(C)(C)C)c2cc3ccccc3o2)c1 (stereo not given),/,-13,-1,/,-3,/,/,/
Cn1nc(NC(=O)C(F)(F)F)c2ncc(-c3ccccc3)nc21,/,-12,-6,-15,1,1,/,/
CCOc1ccccc1C=C1SC(=S)N(CC)C1=O,/,-1,2,-13,2,3,/,/
CCc1ccc2c(c1)C(=O)C(=O)N2CCS(=O)(=O)c1ccccc1,/,-16,11,7,21*,2,-1,2
O=C1CC[C@@H](C(=O)N2CSC[C@H]2C(=O)O)N1,/,-2,-17,-4,46*,0,-1,-4
CC(C)C[C@H]1CNC(=S)N1CC1CCCN1C[C@H](Cc1ccccc1)N1C[C@H](Cc2ccc(O)cc2)N(CC2CCCCCC2)C1=S (stereo not given in full),/,-13,-7,-13,-1,-21,/,/
O=C(Nc1ccc(Cl)cc1)Nc1nc(-c2ccccc2O)cs1,/,-18,1,-6,14*,3,0,2
COCCNC(=O)COC(=O)/C=C/c1c(C)nn(Cc2ccc(Cl)cc2Cl)c1Cl,6,1,0,1,35*,0,-1,-5
CCOC(=O)[C@]12CCCC=C1N(Cc1ccc3c(c1)OCO3)C(=O)[C@H](CC(=O)NCC13CC4CC(CC(C4)C1)C3)C2,/,-15,-6,/,1,/,/,/
CCOC(=O)C1=CCN(S(=O)(=O)c2ccc(Br)cc2)C1c1ccc(C)cc1 (stereo not given),/,-8,-2,/,-3,/,/,/
CN1CCc2c(sc(/N=C/c3cc(C(C)(C)C)ccc3O)c2C#N)C1,/,-1,-2,-36,17*,0,-1,62*
CC1ON=C(c2cccc3ccccc23)N(C)C1=O (stereo not given),/,-2,5,/,0,/,/,/
O=S(=O)(NC1=NCCCCC1)c1ccc(Cl)cc1Cl,/,3,4,-3,14*,0,0,-2
Cc1ccc(C(C)C)c(OCC(=O)OCC(=O)NC2CC2)c1,/,2,-6,23,26*,-4,0,-1
C#CCN(C[C@H]1[C@H](OC(=O)NCCCCCC)[C@H](OC(=O)NCCCCCC)C[C@H]2C(=O)N(c3ccccc3)C(=O)[C@@H]12)S(=O)(=O)c1ccc(C)cc1,/,-6,1,-1,15*,1,0,-6
SMILES,TLR4-MyD88 BLA,ABHD5 PLIN5 PPI,NOD2-RIPK2 inh,CRFBP-R2 block,HTR2A ag,TLR9-MyD88 inh,MOR ag counter,m5-HT2A ag conf
O=C1CN(S(=O)(=O)c2cc(Br)ccc2Br)CCN1,/,-9,6,-12,0,-6,/,/
CCOC(=O)c1ccc(NC(=O)C23CCC(C)(C(=O)O2)C3(C)C)cc1 (stereo not given),0,-2,-17,-4,18*,-16,-1,-4
O=C(NCc1ccc(F)cc1)c1cc(C2CCCCN2C(=O)c2ccc(Cl)cc2)on1 (stereo not given),/,-9,-2,/,15*,/,-1,-6
COc1ccc(OC)c(CN2CCN(C(=O)c3cccs3)CC2)c1,-11,-2,-13,9,33*,-5,0.8*,91*
COc1cccc(CNC(=O)[C@@H]2CCCN2C(=O)[C@H]2CCCCN2C(=O)c2ccccc2C)c1,/,2,-6,/,3,/,/,/
CC(C)CC(=O)Nc1ccc(C(=O)COC(=O)CN2C(=O)NC3(CCCCC3C)C2=O)cc1 (stereo not given),/,-1,-6,13,18*,2,0,2
COc1cc(OC)cc(-c2noc(-c3csc([C@@H]4C[C@H](O)[C@@H](CO)O4)n3)n2)c1,/,-6,3,/,4,/,/,/
C[C@@H]1CN[C@@H](CCO)/C1=C\c1ccccc1,/,-4,13,-3,6,-6,/,/
CCCCNc1c(-c2ccc(SC(C)CC)c(OC)c2)nc2ccc(C)cn12 (stereo not given),/,-12,-4,-9,-4,-10,/,/
Cc1ccc(NC(=O)CCN2C(=O)c3ccccc3C2=O)cc1,/,2,6,12,23*,2,0,-3
Cc1ccc(NC(=O)C2(C)CCN2C(=O)Cc2ccccc2)cc1C (stereo not given),/,-4,-2,/,-7,/,/,/
CCN(CC)C(=O)Nc1ccc(Br)cc1,-5,0,-10,5,23*,-5,-1,-3
CCN(Cc1ccccc1)C(c1ccc(C(F)(F)F)cc1)c1nnnn1C(C)(C)C (stereo not given),11,1,-4,4,-3,-10,/,/
CCC12CC1(C(=O)OC)C(=O)N1CCc3c([nH]c4ccccc34)C12 (stereo not given),/,5,2,/,37*,/,0,28*
Cc1ccc(C)c2[nH]c(=O)c(CCNC(=O)c3ccco3)cc12,-15,1,-8,0,19*,-3,0,2
CCC[C@@H](CN1CCC[C@H]1CN1C(N)=NC[C@H]1CC(C)C)N1C[C@@H]([C@H](C)CC)N(CCc2ccc(Cl)c(Cl)c2)C1=N,/,20,2,49,0,0,/,/
Cc1nnc(SCC(=O)c2ccc([N+](=O)[O-])cc2)s1,-8,-13,-9,-3,15*,17,0.5*,-2
COc1ccc(S(=O)(=O)N(C)C[C@@H]2Oc3cc(Br)ccc3S(=O)(=O)N([C@H](C)CO)C[C@@H]2C)cc1,/,14,-2,-11,1,-14,/,/
COc1ccc(CN2CCN(C(=O)c3cccs3)CC2)cc1,6,-4,-1,-1,29*,1,0,50*
